This is part of a sample that, as a whole, favours compounds with a hit. Of some 79,000 tested, about 15% had one in any assay. Active and inactive are the calls of the source. Rule as the data show it: active = growth inhibition above about 70%; inactive = the rest.
How the values were obtained:
[1] = NCI Yeast Anticancer Drug Screen. Data for the rad52 strain (AID 147);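 also: 0% = growth of vehicle-treated control cultures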; conditions: S. cerevisiae rad52 mutant growth inhibition, active compounds read high
Procedure, shortened: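 Screen used a yeast mutant impaired in DNA repair. After compound exposure, growth was measured. Values reflect inhibition compared with vehicle-treated cells.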

[2] = NCI Yeast Anticancer Drug Screen. Data for the wt1 strain (AID 149);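 also: 0% = growth of vehicle-treated wt1 cultures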; conditions: S. cerevisiae wt1 strain (SPY 50644) growth inhibition, active compounds read high
Procedure, shortened: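 wt1 yeast, compound-treated; % growth inhibition vs vehicle control.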

[3] = NCI Yeast Anticancer Drug Screen. Data for the rad50EPP+ strain (AID 151);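 also: 0% = growth of vehicle-treated control cultures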; conditions: S. cerevisiae rad50 mutant strain, active compounds read high
Procedure, shortened: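 Exposing the rad50EPP+ strain to each compound, growth was compared with vehicle-only cultures to give inhibition.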

[4] = NCI Yeast Anticancer Drug Screen. Data for the rad50 strain (AID 155);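 also: 0% = growth of vehicle-only cultures of the same strain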; conditions: S. cerevisiae rad50 strain growth inhibition, active compounds read high
Procedure, shortened: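 Genetically altered yeast (DNA repair pathway); compound treatment; growth inhibition vs vehicle ctrl.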

[5] = NCI Yeast Anticancer Drug Screen. Data for the mec2-1 strain (AID 157); conditions: S. cerevisiae mec2-1 strain, active compounds read high
Procedure, shortened: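 Readout is yeast growth inhibition, normalised to vehicle-treated controls, in the mec2-1 strain exposed to compound.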

[6] = NCI Yeast Anticancer Drug Screen. Data for the sgs1 mgt1 strain (AID 161);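 also: 0% = growth of cultures given vehicle only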; conditions: S. cerevisiae sgs1 mgt1 strain, active compounds read high
Procedure, shortened: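 Yeast cells carrying a defined DNA-repair defect were exposed to test compounds. Growth inhibition was measured relative to vehicle-treated controls.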

[7] = NCI Yeast Anticancer Drug Screen. Data for the CLN2oe strain (AID 163);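 also: 0% = growth of vehicle-only control cultures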; conditions: S. cerevisiae CLN2oe strain, active compounds read high
Procedure, shortened: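 Values reflect how much compound exposure reduced yeast growth, referenced to vehicle-exposed cells. Assay organism is a strain with a defined genetic change affecting cell-cycle control.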

[8] = NCI Yeast Anticancer Drug Screen. Data for the cln2 rad14 strain (AID 165);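 also: 0% = growth equal to vehicle treated cultures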; conditions: S. cerevisiae cln2 rad14 strain, active compounds read high
Procedure, shortened: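 Relative to vehicle controls, growth inhibition of compound-treated cln2 rad14 yeast was recorded.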

[9] = NCI Yeast Anticancer Drug Screen. Data for the bub3 strain (AID 167); conditions: S. cerevisiae bub3 mutant strain, active compounds read high
Procedure, shortened: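 Yeast carrying a defined mutation is treated with each compound, and growth is compared with that of vehicle-exposed cells to give inhibition.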

[10] = NCI Yeast Anticancer Drug Screen. Data for the sgs1 strain (AID 173);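 also: 0% = growth of vehicle-only control cultures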; conditions: S. cerevisiae sgs1 mutant, active compounds read high
Procedure, shortened: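 Treat defined-mutant yeast with compound; measure growth; calculate inhibition relative to vehicle-treated cells.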

[11] = NCI Yeast Anticancer Drug Screen. Data for the mlh1 rad18 strain (AID 175); conditions: S. cerevisiae mlh1 rad18 strain growth inhibition, active compounds read high
Procedure, shortened: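 Test agents were incubated with a yeast strain of defined genotype (DNA damage repair defect). Inhibition of growth was derived by comparison with vehicle-exposed cultures.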

[12] = NCI Yeast Anticancer Drug Screen. Data for the rad18 strain (AID 177); conditions: S. cerevisiae rad18 mutant growth inhibition, active compounds read high
Procedure, shortened: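 A genetically defined yeast mutant impaired in DNA damage repair was treated with test compounds, then its growth was measured against cultures receiving vehicle alone.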

[13] = NCI Yeast Anticancer Drug Screen. Data for the mgt1 strain (AID 153); conditions: S. cerevisiae mgt1 mutant growth inhibition, active compounds read high
Procedure, shortened: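 Genetically defined yeast (mgt1) treated with compound; inhibition of growth expressed against vehicle-treated controls.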

[14] = NCI Yeast Anticancer Drug Screen. Data for the rad14 strain (AID 159);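 also: 0% = growth of vehicle-treated control cultures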; conditions: S. cerevisiae rad14 strain growth inhibition, active compounds read high
Procedure, shortened: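 Test compounds were applied to a repair-deficient yeast strain. Its growth was then compared with that of cultures given vehicle alone, and inhibition was expressed relative to those controls.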

[15] = NCI Yeast Anticancer Drug Screen. Data for the wt2 strain (AID 169);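 also: 0% = growth of vehicle-treated yeast cultures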; conditions: S. cerevisiae wt2 strain growth inhibition, active compounds read high
Procedure, shortened: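 Values express reduction in yeast growth under compound treatment, referenced to vehicle-treated cells.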

[16] = NCI Yeast Anticancer Drug Screen. Data for the mlh1 strain (AID 171);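 also: 0% = growth of vehicle-treated control cultures of the same strain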; conditions: S. cerevisiae mlh1 strain growth inhibition, active compounds read high
Procedure, shortened: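 Steps: expose the defined-mutant yeast strain to compound; expose a parallel culture to vehicle; measure growth; express compound effect as inhibition relative to the vehicle culture.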

[17] = at 5.0 µM (retest, dose inferred, filed as 0.5)
[18] = at 50.0 µM (retest, dose inferred, filed as 5.0)

Measured: growth inhibition

O=C1c2ccccc2C(=O)c2c(NC3CCCCC3)ccc(Nc3ccc(S(=O)(=O)O)cc3)c21
active: [3]; at 33.0 µM 80% | [4]; at 50.0 µM 79.2% | [5]; at 50.0 µM 77% | [6]; [18] 85% | [6]; at 50.0 µM 77.2% | [9]; at 50.0 µM 70.3% | [10]; at 33.0 µM 79% | [10]; at 100.0 µM 72% | [11]; [18] 72% | [11]; at 50.0 µM 82.9%
inactive: [1]; at 1.2 µM -5% | [1]; at 3.7 µM -5% | [1]; at 11.0 µM -5% | [1]; at 33.0 µM 37% | [1]; at 100.0 µM 49% | [2]; at 1.2 µM -1% | [2]; at 3.7 µM -5% | [2]; at 11.0 µM -7% | [2]; at 33.0 µM 10% | [2]; at 100.0 µM 33% | [3]; at 1.2 µM -2% | [3]; at 3.7 µM 5% | [3]; at 11.0 µM 56% | [3]; at 100.0 µM 63% | [4]; at 1.2 µM 0% | [4]; at 3.7 µM -2% | [4]; [17] 8% | [4]; at 11.0 µM 9% | [4]; at 33.0 µM 27% | [4]; [18] 62% | [4]; at 100.0 µM 44% | [5]; at 1.2 µM 1% | [5]; at 3.7 µM -5% | [5]; [17] -14% | [5]; at 11.0 µM -5% | [5]; at 33.0 µM 14% | [5]; [18] 59% | [5]; at 100.0 µM 48% | [6]; [17] -13% | [7]; at 1.2 µM -5% | [7]; at 3.7 µM 4% | [7]; at 11.0 µM -5% | [7]; at 33.0 µM 1% | [7]; at 100.0 µM 18% | [8]; [17] -13% | [8]; [18] -4% | [8]; at 50.0 µM 59% | [9]; at 1.2 µM -2% | [9]; at 3.7 µM -4% | [9]; [17] 6% | [9]; at 11.0 µM 5% | [9]; at 33.0 µM 36% | [9]; [18] 46% | [9]; at 100.0 µM 30% | [10]; at 1.2 µM -1% | [10]; at 3.7 µM -2% | [10]; at 11.0 µM 23% | [11]; [17] 5% | [12]; at 1.2 µM -2% | [12]; at 3.7 µM -13% | [12]; at 11.0 µM -1% | [12]; at 33.0 µM 40% | [12]; at 100.0 µM 46%

CC(=O)ON1C(=O)c2cccc3cccc(c23)C1=O
active: [1]; at 11.0 µM 91% | [1]; at 33.0 µM 97% | [1]; at 100.0 µM 98% | [13]; at 11.0 µM 95% | [13]; at 33.0 µM 97% | [13]; at 100.0 µM 98% | [4]; at 11.0 µM 93% | [4]; at 33.0 µM 97% | [4]; [18] 96% | [4]; at 50.0 µM 81.9% | [4]; at 100.0 µM 98% | [5]; at 11.0 µM 95% | [5]; at 33.0 µM 98% | [5]; [18] 97% | [5]; at 50.0 µM 87.8% | [5]; at 100.0 µM 98% | [14]; at 3.7 µM 95% | [14]; at 11.0 µM 98% | [14]; at 33.0 µM 99% | [14]; at 100.0 µM 99% | [6]; [18] 92% | [6]; at 50.0 µM 90.7% | [7]; at 100.0 µM 77% | [9]; at 33.0 µM 91% | [9]; [18] 96% | [9]; at 50.0 µM 89.5% | [9]; at 100.0 µM 95% | [15]; at 33.0 µM 95% | [15]; at 100.0 µM 99% | [16]; at 3.7 µM 91% | [16]; at 11.0 µM 97% | [16]; at 33.0 µM 99% | [16]; at 100.0 µM 98% | [10]; at 3.7 µM 91% | [10]; at 11.0 µM 97% | [10]; at 33.0 µM 98% | [10]; at 100.0 µM 98% | [11]; [18] 97% | [11]; at 50.0 µM 81.4% | [12]; at 11.0 µM 86% | [12]; at 33.0 µM 97% | [12]; at 100.0 µM 97%
inactive: [1]; at 1.2 µM 13% | [1]; at 3.7 µM 38% | [3]; at 1.2 µM -2% | [3]; at 3.7 µM 0% | [3]; at 11.0 µM 0% | [3]; at 33.0 µM 9% | [3]; at 100.0 µM 57% | [13]; at 1.2 µM 8% | [13]; at 3.7 µM 46% | [4]; at 1.2 µM 18% | [4]; at 3.7 µM 57% | [4]; [17] 51% | [5]; at 1.2 µM -4% | [5]; at 3.7 µM 33% | [5]; [17] -3% | [14]; at 1.2 µM 51% | [6]; [17] 22% | [7]; at 1.2 µM 8% | [7]; at 3.7 µM 10% | [7]; at 11.0 µM 11% | [7]; at 33.0 µM 32% | [8]; [17] 23% | [8]; [18] 69% | [8]; at 50.0 µM 29.4% | [9]; at 1.2 µM 2% | [9]; at 3.7 µM 10% | [9]; [17] 69% | [9]; at 11.0 µM 24% | [15]; at 1.2 µM 4% | [15]; at 3.7 µM 2% | [15]; at 11.0 µM 20% | [16]; at 1.2 µM 61% | [10]; at 1.2 µM 44% | [11]; [17] 44% | [12]; at 1.2 µM 15% | [12]; at 3.7 µM 29%
